# Measurements from PubChem BioAssay (EPA / NIEHS).
# Inconclusive results are not listed. Calls of active or inactive are those of the source. The calls were made as follows, unless noted: active = hit-call score of the fitted dose curve at least 0.9, where 1 is the maximum; inconclusive = response in the unintended direction; inactive = score below 0.9.
# Assays:
# [1] = system: Sodium/Iodide Symporter (NIS), SLC5A5 (gene 6528); test: CPHEA_Stoker_NIS_Inhibition_RAIU: CPHEA's Radioactive Iodide Uptake (RAIU) Assay for Sodium/Iodide Symporter (NIS) Inhibition, Stoker and Laws Labs (AID 2283841)
# Method in brief: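 Iodide uptake through human NIS is measured in an engineered HEK293T line. Cells take up 125I (329pM final) for 2 hours at room temperature alongside chemicals at 0.001–100uM. Retained radioactivity is counted, and the signal is expressed against DMSO controls.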
# [2] = CPHEA_Stoker_NIS_Cytotoxicity: Cytotoxicity Assessment for CPHEA's Radioactive Iodide Uptake (RAIU) Assay for Sodium/Iodide Symporter (NIS) Inhibition, Stoker and Laws Labs (AID 2283897);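 as to AC50: active means loss of ATP signal versus DMSO meaning cytotoxicity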
# Method in brief: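 ATP luminescence (Cell Titer Glo) measured viability, with loss of signal normalized to DMSO controls. Cells: hNIS-HEK293T-EPA, seeded 40 hours prior. Dosing: 0.001–100uM, 2 hours, room temperature, uptake buffer pH 7.4.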
# [3] = target: human Thyroid hormone Receptor beta (TRb), THRB (gene 7068) (UniProt P10828); test: ATG_hTRb_XSP2: Attagene TRANS-FACTORIAL Multi-Species (XSP2) HepG2 Assay for human Thyroid hormone Receptor beta (TRb) (AID 2283840);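 also: actives raise reporter mRNA so potency reflects agonist-like gain of signal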
# Sequence of human Thyroid hormone Receptor beta (TRb), THRB (gene 7068) (P10828 whole entry, looked up, the tested form may be a part): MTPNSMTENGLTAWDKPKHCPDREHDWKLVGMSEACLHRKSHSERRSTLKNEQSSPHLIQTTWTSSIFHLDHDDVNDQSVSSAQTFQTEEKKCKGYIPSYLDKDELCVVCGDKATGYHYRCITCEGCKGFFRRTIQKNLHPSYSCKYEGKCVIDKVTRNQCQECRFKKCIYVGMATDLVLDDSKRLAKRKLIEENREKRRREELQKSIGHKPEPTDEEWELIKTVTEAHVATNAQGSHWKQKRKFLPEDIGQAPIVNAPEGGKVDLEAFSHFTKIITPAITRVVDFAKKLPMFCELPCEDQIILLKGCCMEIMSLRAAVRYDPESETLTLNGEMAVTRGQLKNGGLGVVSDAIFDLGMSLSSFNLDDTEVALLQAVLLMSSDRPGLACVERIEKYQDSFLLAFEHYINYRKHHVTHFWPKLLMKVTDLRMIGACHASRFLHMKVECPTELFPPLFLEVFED
# Method in brief: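 In this cell-based multiplex, HepG2 liver cells carrying transfected GAL4-UAS reporter constructs are exposed to chemical for 24 hours, then reporter transcripts are measured by RT-PCR with capillary electrophoresis, scored as gain of signal against DMSO.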
# PGR (gene 5241) [4] = target: PGR (gene 5241) (UniProt P06401); test: TOX21_PR_BLA_Followup_Antagonist_ratio: Tox21 HEK293 Progesterone Receptor (PR) Antagonism Beta-lactamase Follow-Up Assay, Ratio (AID 2283934)
# Sequence of PGR (gene 5241) (P06401 whole entry, looked up): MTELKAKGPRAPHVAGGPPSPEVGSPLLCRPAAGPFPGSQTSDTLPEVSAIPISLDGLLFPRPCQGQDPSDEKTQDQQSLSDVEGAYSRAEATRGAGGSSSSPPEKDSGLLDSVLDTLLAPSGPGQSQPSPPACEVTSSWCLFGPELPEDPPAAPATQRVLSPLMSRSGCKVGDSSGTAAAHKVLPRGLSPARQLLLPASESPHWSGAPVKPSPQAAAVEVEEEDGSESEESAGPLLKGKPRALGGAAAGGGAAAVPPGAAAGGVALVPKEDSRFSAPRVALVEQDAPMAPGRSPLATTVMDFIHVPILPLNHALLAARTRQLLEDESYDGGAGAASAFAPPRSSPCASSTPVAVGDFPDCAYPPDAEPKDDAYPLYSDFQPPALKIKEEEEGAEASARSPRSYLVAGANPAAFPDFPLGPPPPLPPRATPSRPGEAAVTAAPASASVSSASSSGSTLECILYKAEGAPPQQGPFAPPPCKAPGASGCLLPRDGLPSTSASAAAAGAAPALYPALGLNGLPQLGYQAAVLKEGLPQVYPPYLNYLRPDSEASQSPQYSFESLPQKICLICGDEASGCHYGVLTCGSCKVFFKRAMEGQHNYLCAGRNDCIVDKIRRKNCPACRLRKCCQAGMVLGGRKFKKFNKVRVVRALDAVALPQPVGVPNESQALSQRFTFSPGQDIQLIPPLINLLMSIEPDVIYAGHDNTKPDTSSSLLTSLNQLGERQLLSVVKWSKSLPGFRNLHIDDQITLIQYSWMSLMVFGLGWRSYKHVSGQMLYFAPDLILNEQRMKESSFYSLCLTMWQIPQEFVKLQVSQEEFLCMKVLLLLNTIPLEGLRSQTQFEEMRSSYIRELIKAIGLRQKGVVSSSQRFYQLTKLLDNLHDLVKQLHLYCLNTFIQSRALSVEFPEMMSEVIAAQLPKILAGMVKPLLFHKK
# Method in brief: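 PR-UAS-bla HEK293T cells, 3,000/well in 2% charcoal-stripped FBS, given compound plus 1nM R5020 agonist for 16 hr at 37C. Beta-lactamase FRET substrate 2 hours, ratio cleaved/uncleaved fluorescence; viability by CellTiter-Glo in same wells.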
# [5] = TOX21_PR_BLA_Followup_Agonist_viability: Viability Assessment in the Tox21 HEK293 Progesterone Receptor (PR) Agonism Beta-lactamase Follow-Up Assay (AID 2283935);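 also: signal loss means lower viability so actives are cytotoxic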
# Method in brief: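 PR-UAS-bla HEK293T cells in 2% charcoal-stripped FBS medium, plated 6 hr before compound addition, exposed 16 hr at 37C. Viability read by CellTiter-Glo ATP luminescence after 30 min at room temperature, in the same wells as the beta-lactamase readout.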
# [6] = TOX21_PR_BLA_Followup_Antagonist_viability: Viability Assessment in the Tox21 HEK293 Progesterone Receptor (PR) Antagonism Beta-lactamase Follow-Up Assay (AID 2283936);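 also: hits lower the luminescence signal meaning cytotoxicity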
# Method in brief: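 PR-UAS-bla HEK293T cells (3,000/well, 2% charcoal-stripped FBS) given compound plus R5020 agonist, 16 h at 37C. CellTiter-Glo added after bla read, 30 min at room temperature; luminescence loss indicates cytotoxicity.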
# PGR (gene 5241) [7] = target: PGR (gene 5241) (UniProt P06401); test: TOX21_PR_LUC_Followup_Antagonist: Tox21 HEK293 Progesterone Receptor (PR) Antagonism Luciferase Follow-Up Assay (AID 2283938);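 also: curve fitted upward as signal gain over DMSO baseline despite antagonist label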
# Method in brief: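 A follow-up to the PR bla screen using HEK293-PR-A-luc cells, multiplexed with cell viability to flag cytotoxicity. Reporter luminescence after 16 h compound exposure was analysed relative to DMSO.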
# [8] = CEETOX_H295R_11DCORT_noMTC: CeeTox H295R High-throughput Steroidogenesis Assay for 11-Deoxycortisol (11DCORT), maximum tolerated concentration (MTC) filtered results only (AID 2283911; active = hit-call score of the fitted dose curve at least 0.9, where 1 is the maximum; inactive = score below 0.9); conditions: actives raise or lower the signal
# Method in brief: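 Readout is 11-deoxycortisol in culture medium by reverse-phase HPLC with MS/MS, after 48 h chemical treatment of forskolin-primed H295R cells. Values are relative to DMSO and unfiltered for cytotoxicity.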
# [9] = CEETOX_H295R_OHPREG_noMTC: CeeTox H295R High-throughput Steroidogenesis Assay for OH-Pregnenolone (OHPREG), maximum tolerated concentration (MTC) filtered results only (AID 2283912; active = hit-call score of the fitted dose curve at least 0.9, where 1 is the maximum; inactive = score below 0.9); conditions: actives raise or lower the signal
# Method in brief: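 H295R cells prestimulated 48 h with 10 uM forskolin, then exposed 48 h to compound (0.1% DMSO). 17alpha-hydroxypregnenolone in medium measured by MTBE extraction and HPLC-MS/MS; bidirectional fit vs DMSO, concentrations not MTT/MTC-filtered.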
# [10] = CEETOX_H295R_OHPROG_noMTC: CeeTox H295R High-throughput Steroidogenesis Assay for OH-Progesterone (OHPROG), maximum tolerated concentration (MTC) filtered results only (AID 2283914; active = hit-call score of the fitted dose curve at least 0.9, where 1 is the maximum; inactive = score below 0.9); conditions: actives raise or lower the signal
# Method in brief: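 H295R cells prestimulated 48 h with 10 uM forskolin, then exposed 48 h to chemical (0.1% DMSO final). 17alpha-hydroxyprogesterone in medium quantified by HPLC-MS/MS after MTBE extraction; bidirectional fitting versus DMSO, concentrations not MTC-filtered.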
# [11] = CEETOX_H295R_CORTISOL_noMTC: CeeTox H295R High-throughput Steroidogenesis Assay for Cortisol, maximum tolerated concentration (MTC) filtered results only (AID 2283916; active = hit-call score of the fitted dose curve at least 0.9, where 1 is the maximum; inactive = score below 0.9); conditions: actives raise or lower the signal
# Method in brief: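 H295R human adrenal cells prestimulated 48 h with 10 uM forskolin, then exposed 48 h to chemical in 0.1% DMSO; cortisol in medium quantified by HPLC-MS/MS; bidirectional fit vs DMSO baseline, concentrations not MTT-filtered for MTC.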
# [12] = CEETOX_H295R_CORTIC_noMTC: CeeTox H295R High-throughput Steroidogenesis Assay for Corticosterone (CORTIC), maximum tolerated concentration (MTC) filtered results only (AID 2283917; active = hit-call score of the fitted dose curve at least 0.9, where 1 is the maximum; inactive = score below 0.9); conditions: actives raise or lower the signal
# Method in brief: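 H295R adrenal cells pre-stimulated 48 h with 10 uM forskolin, then exposed 48 h to chemical in 0.1% DMSO; corticosterone in medium quantified by HPLC-MS/MS, fitted bidirectionally versus DMSO without MTT-based concentration filtering.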
# [13] = CEETOX_H295R_DOC_noMTC: CeeTox H295R High-throughput Steroidogenesis Assay for DOC, maximum tolerated concentration (MTC) filtered results only (AID 2283918; active = hit-call score of the fitted dose curve at least 0.9, where 1 is the maximum; inactive = score below 0.9); conditions: actives raise or lower the signal
# Method in brief: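 H295R cells prestimulated 48 h with 10 uM forskolin, then exposed 48 h to chemical in 0.1% DMSO. 11-Deoxycorticosterone in medium measured by MTBE extraction and HPLC-MS/MS; bidirectional fit vs DMSO, no MTC filter.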
# [14] = CEETOX_H295R_ANDR_noMTC: CeeTox H295R High-throughput Steroidogenesis Assay for Androstenedione (ANDR), maximum tolerated concentration (MTC) filtered results only (AID 2283915; active = hit-call score of the fitted dose curve at least 0.9, where 1 is the maximum; inactive = score below 0.9); conditions: actives raise or lower the signal
# Method in brief: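 H295R cells, passage 10 or below, prestimulated 48 h with 10 uM forskolin, then exposed 48 h to chemical in 0.1% DMSO. Medium androstenedione extracted with MTBE, quantified by HPLC-MS/MS; concentrations not MTC-filtered; bidirectional fit versus DMSO.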
# [15] = CEETOX_H295R_ESTRADIOL_noMTC: CeeTox H295R High-throughput Steroidogenesis Assay for Estradiol, maximum tolerated concentration (MTC) filtered results only (AID 2283919; active = hit-call score of the fitted dose curve at least 0.9, where 1 is the maximum; inactive = score below 0.9); conditions: actives raise or lower the signal
# Method in brief: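 H295R human adrenal cells pre-stimulated 48 h with 10 uM forskolin, then exposed 48 h to chemical (0.1% DMSO final). Estradiol in medium measured by HPLC-MS/MS after MTBE extraction and dansyl derivatization; bidirectional fit versus DMSO, concentrations not MTT-filtered.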
# [16] = CEETOX_H295R_PROG_noMTC: CeeTox H295R High-throughput Steroidogenesis Assay for Progesterone (PROG), maximum tolerated concentration (MTC) filtered results only (AID 2283920; active = hit-call score of the fitted dose curve at least 0.9, where 1 is the maximum; inactive = score below 0.9); conditions: actives raise or lower the signal
# Method in brief: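 H295R cells, prestimulated 48 h with 10 uM forskolin, exposed 48 h to chemical in 0.1% DMSO. Medium progesterone quantified by MTBE extraction and HPLC-MS/MS; bidirectional fit versus DMSO, concentrations not MTT-filtered.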
# [17] = CEETOX_H295R_ESTRONE_noMTC: CeeTox H295R High-throughput Steroidogenesis Assay for Estrone, maximum tolerated concentration (MTC) filtered results only (AID 2283921; active = hit-call score of the fitted dose curve at least 0.9, where 1 is the maximum; inactive = score below 0.9); conditions: actives raise or lower the signal
# Method in brief: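 H295R cells prestimulated 48 h with 10 uM forskolin, then exposed 48 h to chemical in 0.1% DMSO; medium estrone measured by HPLC-MS/MS after MTBE extraction and dansyl derivatization, fitted bidirectionally versus DMSO without MTT-based MTC filtering.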
# [18] = CEETOX_H295R_TESTO_noMTC: CeeTox H295R High-throughput Steroidogenesis Assay for Testosterone (TESTO), maximum tolerated concentration (MTC) filtered results only (AID 2283924; active = hit-call score of the fitted dose curve at least 0.9, where 1 is the maximum; inactive = score below 0.9); conditions: actives raise or lower the signal
# Method in brief: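 H295R cells prestimulated 48 h with 10 uM forskolin, then exposed 48 h to chemicals in 0.1% DMSO final. Testosterone in medium quantified by MTBE extraction and HPLC-MS/MS; bidirectional fit versus DMSO, concentrations […] filtered by MTT-based maximum tolerated concentration.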
# [19] = target: T1, Thyroid hormone receptor alpha (Rattus norvegicus) + Thyroid hormone receptor beta (Rattus norvegicus) (UniProt P18113+P63059); test: TOX21_TR_LUC_GH3_Antagonist_Followup: Tox21 GH3 Thyroid Hormone Receptor Antagonism Luciferase Follow-Up Assay (AID 2283942)
# T1 sequence (P63059 whole entry, looked up): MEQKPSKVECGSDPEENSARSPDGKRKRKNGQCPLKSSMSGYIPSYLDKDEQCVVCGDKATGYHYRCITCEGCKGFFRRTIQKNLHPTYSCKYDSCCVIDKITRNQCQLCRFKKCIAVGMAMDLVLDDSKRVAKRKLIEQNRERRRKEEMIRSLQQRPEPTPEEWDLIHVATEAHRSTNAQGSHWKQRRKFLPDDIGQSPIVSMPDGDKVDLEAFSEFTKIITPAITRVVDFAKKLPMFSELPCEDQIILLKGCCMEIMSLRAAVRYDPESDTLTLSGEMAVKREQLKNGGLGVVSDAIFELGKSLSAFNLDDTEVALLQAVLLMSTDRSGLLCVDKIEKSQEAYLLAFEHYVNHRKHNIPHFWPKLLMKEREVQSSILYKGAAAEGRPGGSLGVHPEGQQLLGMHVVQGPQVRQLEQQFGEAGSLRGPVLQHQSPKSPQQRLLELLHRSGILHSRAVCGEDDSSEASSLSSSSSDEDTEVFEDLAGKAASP
# T1 sequence (P18113 whole entry, looked up): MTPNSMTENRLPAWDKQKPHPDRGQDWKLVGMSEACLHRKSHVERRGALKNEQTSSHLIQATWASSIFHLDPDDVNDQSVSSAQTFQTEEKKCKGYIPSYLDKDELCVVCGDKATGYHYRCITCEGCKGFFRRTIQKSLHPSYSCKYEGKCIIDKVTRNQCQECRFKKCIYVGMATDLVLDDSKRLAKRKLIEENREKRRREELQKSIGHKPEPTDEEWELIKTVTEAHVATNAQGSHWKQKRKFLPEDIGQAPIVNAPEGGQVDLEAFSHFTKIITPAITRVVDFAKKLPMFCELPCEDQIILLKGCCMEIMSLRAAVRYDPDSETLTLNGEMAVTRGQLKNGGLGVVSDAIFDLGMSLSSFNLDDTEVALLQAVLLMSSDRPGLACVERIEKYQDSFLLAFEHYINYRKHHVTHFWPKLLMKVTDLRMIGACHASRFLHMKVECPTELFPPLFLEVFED
# Method in brief: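 Antagonist mode: GH3 cells seeded 1,500/well, compounds at 15 concentrations (92 uM to 5nM final) plus T3 at 1.0 nM final, 24 h at 37C. Luciferase read with ONE-Glo after 30 min at room temperature.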
# [20] = target: T1, Thyroid hormone receptor alpha (Rattus norvegicus) + Thyroid hormone receptor beta (Rattus norvegicus); test: TOX21_TR_LUC_GH3_Agonist_Followup: Tox21 GH3 Thyroid Hormone Receptor Agonism Luciferase Follow-Up Assay (AID 2283939)
# Method in brief: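 Rat GH3 cells (1,500/well) in serum-free assay medium, treated with 15-point series, 92 uM to 5 nM final, for 24 h at 37C. Luciferase via ONE-Glo luminescence; gain of signal fitted against DMSO, T3 positive control.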
smiles,measurement,setting,value
CC(=O)O[C@]1(C(C)=O)CC[C@H]2[C@@H]3C=C(Cl)C4=CC(=O)[C@@H]5C[C@@H]5[C@]4(C)[C@H]3CC[C@@]21C,outcome,[1],inactive
same,outcome,[2],inactive
Cc1c(C)c2c(c(C)c1O)CCC(C)(COc1ccc(CC3SC(=O)NC3=O)cc1)O2 (stereo not given),outcome,[3],inactive
same,AC50,[1],50 µM (active)
same,AC50,[2],12.5 µM (active)
CCC(C)N(C)C(=O)c1cc2ccccc2c(-c2ccccc2Cl)n1 (stereo not given),AC50,[1],30 µM (active)
same,outcome,[2],inactive
CSc1ccc(Oc2ccc(S(N)(=O)=O)cc2CN(C)C)cc1C,outcome,[2],inactive
CCc1nc(N)nc(N)c1-c1ccc(Cl)cc1,outcome,[2],inactive
CC(=O)[C@@]1(O)CC[C@H]2[C@@H]3CCC4=CC(=O)CC[C@]4(C)[C@H]3CC[C@@]21C,outcome,PGR (gene 5241) [4],inactive
same,outcome,[5],inactive
same,outcome,[6],inactive
same,outcome,PGR (gene 5241) [7],inactive
CN(C)CCCN1c2ccccc2Sc2ccc(Cl)cc21,outcome,[1],inactive
same,outcome,[2],inactive
C=CCc1ccc(OC)c(OC)c1,outcome,[8],inactive
same,outcome,[9],inactive
same,outcome,[10],inactive
same,outcome,[11],inactive
same,outcome,[12],inactive
same,outcome,[13],inactive
O=C1OC(c2ccc(O)cc2)(c2ccc(O)cc2)c2ccccc21,AC50,[1],0.722 µM (active)
same,outcome,[2],inactive
Nc1nc(=S)c2[nH]cnc2[nH]1,AC50,[8],44.7 µM (active)
same,AC50,[9],72.9 µM (active)
same,AC50,[10],74.3 µM (active)
same,AC50,[14],77 µM (active)
same,AC50,[11],37 µM (active)
same,AC50,[12],33.3 µM (active)
same,AC50,[13],35.4 µM (active)
same,outcome,[15],inactive
same,AC50,[16],78.8 µM (active)
same,outcome,[17],inactive
same,AC50,[18],74.5 µM (active)
CN(C)C(=O)NC1(c2ccccc2)CCN(CCC[C@]2(c3ccc(Cl)c(Cl)c3)CCCN(C(=O)c3ccccc3)C2)CC1,outcome,[2],inactive
NC(=Nc1ccccc1)Nc1ccccc1,AC50,[8],82.8 µM (active)
same,outcome,[9],inactive
same,outcome,[10],inactive
same,AC50,[11],44.4 µM (active)
same,AC50,[12],39.1 µM (active)
same,AC50,[13],50 µM (active)
same,outcome,[15],inactive
same,outcome,[16],inactive
same,outcome,[17],inactive
O=C(Oc1ccccc1)c1cccc(C(=O)Oc2ccccc2)c1,outcome,[1],inactive
same,outcome,[2],inactive
same,outcome,[8],inactive
same,outcome,[9],inactive
same,outcome,[10],inactive
same,outcome,[14],inactive
same,outcome,[11],inactive
same,outcome,[12],inactive
same,outcome,[13],inactive
same,outcome,[16],inactive
same,outcome,[18],inactive
CCN(CC)CCOc1ccc(C(=C(Cl)c2ccccc2)c2ccccc2)cc1,outcome,[3],inactive
same,outcome,[1],inactive
same,AC50,[2],9.92 µM (active)
CC(=O)OCC(COC(C)=O)OC(C)=O,outcome,[1],inactive
same,outcome,[2],inactive
Cc1ccc(-c2cc(C(F)(F)F)nn2-c2ccc(S(N)(=O)=O)cc2)cc1,outcome,[1],inactive
same,outcome,[2],inactive
COc1ccc(OC(F)(F)F)cc1CN[C@H]1CCCN[C@H]1c1ccccc1,outcome,[2],inactive
Cc1ccc(C(C)(C)C)c(O)c1,outcome,[2],inactive
CC(COCC(C)OC(=O)c1ccccc1)OC(=O)c1ccccc1 (stereo not given),outcome,[1],inactive
same,outcome,[2],inactive
CCCCCCCCCCCCCCOS(=O)(=O)O,outcome,[1],inactive
same,outcome,[2],inactive
CCCCCCC(C=O)=Cc1ccccc1,outcome,[2],inactive
O=Cc1ccccc1C=O,outcome,[1],inactive
same,outcome,[2],inactive
Nc1nc(Cl)nc2c1ncn2[C@H]1C[C@H](O)[C@@H](CO)O1,outcome,[19],inactive
Cc1occc(=O)c1O,outcome,[20],inactive
CCCCCCC(CCCCCCCCCCC(=O)OCC(COC(C)=O)OC(C)=O)OC(C)=O (stereo not given),outcome,[1],inactive
same,outcome,[2],inactive
